TGFb inhibitor: inhibitors of TGF-b signaling; HepG2 CAGA-GFP TGF-b/SMAD3 reporter, GFP fluorescence, 18 h; TGF-beta stimulated, 500 pg/mL final; Potency, µM (doses to about 46.1 µM), for inactives: top-dose activity, negative = inhibition, most hits filed as inhibitors; actives 1.2% (n = 410,000); AID 588855; also: potency is read from the fitted curve at half-maximal effect; % is scaled to controls: 0 for no effect and ±100 for the full control effect; nearly all actives have a fitted effect of over 65% in size
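HEPG2 CAGA-GFP, 1000 cells/well; 2 h settle, 37 C; cpd via pin tool; TGF-b 500 pg/mL final; 18 h, 37 C; GFP imaging ex488/em500-530; %Activity normalised to -TGF-b and +DMSO controls; CRC fit, curve class.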
IL-1B inflam inh: inflammasome signaling inhibition, IL-1 beta readout. THP-1 LPS/ATP IL-1B secretion, AlphaLISA, 16 h; hits give low values. activity change, % at 57.5 µM. actives 4.7% (n = 360,000). AID 743279; in the data active = activity change below about -50%; inconclusive = mostly about -30% to -49%; also: % is scaled to controls: 0 for no effect and ±100 for the full control effect
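THP-1 cells pretreated 1 hr with compounds (up to 57.5 uM final), then stimulated with LPS (250 ng/mL final) plus ATP (1.25 mM final); secreted IL-1B measured by AlphaLISA after 16 hr, decreased signal indicating inhibition.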
DT40 TDP1 no CPT: qHTS for Inhibitors of human tyrosyl-DNA phosphodiesterase 1 (TDP1): qHTS in cells in absence of CPT; DT40 Tdp1-/- hTDP1 cells, no CPT, ATP luminescence, 48 h; Potency, µM (highest dose often 46.2 µM), without a hit: at the highest dose activity change, negative = growth inhibition, hits mostly inhibitors; actives 15% (n = 420,000); also: potency is read from the fitted curve at half-maximal effect; % is scaled to controls: 0 for no effect and ±100 for the full control effect; nearly all actives have a fitted effect of over 55% in size
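Cells were dispensed at 400 per well, compounds added by pin tool, plates incubated ≥48 hr at 37 °C, then CellTiter-Glo added for 30 min at room temperature before luminescence reading. Line: DT40 Tdp1-/- complemented with hTDP1; camptothecin omitted.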
S-ASM inh: human S-ASM enzyme inhibition. actives 0.006% (n = 340,000). placental ASM, HMU-PC fluorogenic substrate, 60 min. P17405. Potency, µM (series often up to 57.5 µM), without a hit: at the highest dose activity change, negative = inhibition, actives largely listed as inhibitors; also: potency is read from the fitted curve at half-maximal effect
Target sequence (P17405 47-631 limits assumed): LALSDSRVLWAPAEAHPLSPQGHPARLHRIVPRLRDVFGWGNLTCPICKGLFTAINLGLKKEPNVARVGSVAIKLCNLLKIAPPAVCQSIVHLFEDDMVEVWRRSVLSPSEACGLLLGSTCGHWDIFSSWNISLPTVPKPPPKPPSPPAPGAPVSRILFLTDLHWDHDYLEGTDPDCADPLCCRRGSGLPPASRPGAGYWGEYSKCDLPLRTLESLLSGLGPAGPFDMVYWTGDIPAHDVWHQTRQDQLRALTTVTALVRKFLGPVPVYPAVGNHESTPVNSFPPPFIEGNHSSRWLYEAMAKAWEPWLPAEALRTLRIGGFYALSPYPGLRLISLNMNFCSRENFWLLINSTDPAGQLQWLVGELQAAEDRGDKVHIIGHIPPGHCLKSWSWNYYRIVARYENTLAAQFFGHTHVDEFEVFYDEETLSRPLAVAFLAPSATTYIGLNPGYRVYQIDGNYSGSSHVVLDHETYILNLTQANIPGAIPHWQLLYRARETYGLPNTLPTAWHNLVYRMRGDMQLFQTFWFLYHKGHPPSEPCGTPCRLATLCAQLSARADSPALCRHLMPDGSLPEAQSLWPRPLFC
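Human placenta-derived ASM enzyme was preincubated with compound for 10 minutes at room temperature, then given fluorogenic substrate HMU-PC0 (9 uM final) for 60 minutes at 37 °C; a pH 10 stop preceded fluorescence reading at Ex 386/Em 447 nm.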
HepG2 tox: counter-screen for TGF-b inhibitors: cytotoxicity in HepG2 cells | HepG2 CAGA-GFP viability, ATP luminescence, 18 h | Potency, µM (series often up to 46.1 µM), inactives show at the top dose activity change, negative = cytotoxicity, usual class: cytotoxic | actives 0.76% (n = 410,000) | AID 588856; also: potency is read from the fitted curve at half-maximal effect
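CellTiter-Glo luminescence gave cytotoxicity after 18 hours at 37 degrees C. The cells were HepG2 CAGA-GFP in 1% FBS DMEM, stimulated with 500 pg/mL TGF-beta after compound addition. %Activity was normalised to no-cell wells (complete cell-killing) and DMSO (no toxicity), and curves were fitted and classified.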
DT40 TDP1 CPT: DT40-hTDP1 cell growth loss with CPT. actives 12% (n = 420,000). chicken DT40 Tdp1-/-;hTDP1 cells + 20 nM CPT, ATP luminescence, 48 h. Potency, µM (top dose mostly 46.2 µM), for inactives: at the top dose activity change, negative = growth inhibition, hits mostly inhibitors; also: potency is read from the fitted curve at half-maximal effect; % is scaled to controls: 0 for no effect and ±100 for the full control effect; nearly all actives have a fitted effect of over 55% in size
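Chicken DT40 Tdp1-/- cells stably complemented with human TDP1 were seeded at 400 cells/well in medium containing 20 nM camptothecin, exposed to pin-transferred compounds, and grown at 37 °C for at least 48 hr. Viability was read as ATP luminescence.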
* = called active by the depositor; i = inactive; ? = inconclusive; . = no result shown. Compounds with a hit are over-represented: about 19% of the library has one in this group of screens. Unless noted, calls follow the shape of the dose curve; as a rule, active = well fitted curve in the direction sought with a large enough effect; inconclusive = small, poorly fitted or top-dose-only effect, or another doubt; inactive = no such curve, though single readings can be large; an effect the other way counts as inactive or inconclusive.

SMILES	TGFb inhibitor	IL-1B inflam inh	DT40 TDP1 no CPT	S-ASM inh	HepG2 tox	DT40 TDP1 CPT
O=C(Nc1cccc(Cl)c1)Nc1ccc2c(c1)OCO2	-4.6%	?	16.4µM*	-3.5%	-27.2%	?
O=C(Nc1ccc2c(c1)OCO2)c1cc(C2CCCCN2S(=O)(=O)c2cccs2)on1 (configuration not stated)	28.2%	-14.3	23.1µM*	.	-22.2%	?
CC(OC(=O)C1=COCCO1)C(=O)NC1(C#N)CCCCC1 (configuration not stated)	-11.3%	12.0	-1.9%	1.8%	-5.6%	-14.8%
O=c1[nH]c2ccccc2nc1/C=C/c1ccccc1	10.8%	32.2	-25.9%	i	-20.2%	?
COc1cccc(NC(=O)Cn2c(=O)n(CCC(=O)NCc3ccccc3OC)c(=O)c3ccccc32)c1	?	.	?	.	-21.2%	25.9µM*
Cc1ccc(S(=O)(=O)NC(=NC2CCCCC2)c2ccccc2)cc1	9.8%	-15.3	-29.2%	-1.0%	-17.2%	-8.5%
COc1ccc(S(=O)(=O)N(Cc2cccs2)C2CCCC2)cc1	3.9%	-14.4	11.6µM*	-4.0%	-35.3%	18.4µM*
CCOc1ccc(NC(=O)CC(C)O)cc1 (configuration not stated)	.	.	1.4%	.	.	4.2%
COc1ccc2nc(C)cc(Nc3ccc(Cl)c(Cl)c3)c2c1	?	.	1.84µM*	.	11.2µM*	2.06µM*
COC(=O)c1ccc(CNC(=O)CSC(C)C(=O)Nc2cc(C)on2)cc1 (configuration not stated)	14.1%	6.2	14.8%	-1.1%	5.7%	-21.9%
O=C(CCC(=O)N1Cc2ccccc2Oc2ncccc21)Nc1ccc(Cl)cc1	0.9%	.	?	.	-22.0%	?
CCCn1c2ccccc2c2cnn(CC(=O)NCc3ccc(OC)cc3)c(=O)c21	-28.5%	.	?	.	-3.1%	?
Cn1c2ccccc2c(=O)c2ccc(C#Cc3ccccn3)cc21	?	-17.0	?	338.0%	-14.4%	?
COc1cccc2cc(C(=O)Nc3ccccc3C)/c(=N/O)oc12	?	21.3	16.4µM*	0.3%	-37.9%	16.4µM*
CCN(/N=C/C=C/c1ccccc1)c1cc(=O)n(C)c(=O)[nH]1	-2.7%	-28.1	-61.9%	3.6%	-1.7%	1.46µM*
CCOc1ccc(NC(=O)C(C)Oc2ccccc2C(=O)Nc2cccc(Cl)c2Cl)cc1 (configuration not stated)	-23.9%	55.3	18.4µM*	-13.7%	-25.8%	?
COCCn1c(C)cc(C(=O)COC(=O)/C=C/c2c(C)nn(C3CCS(=O)(=O)C3)c2Cl)c1C (configuration not stated)	?	-2.7	?	-0.1%	-1.6%	?
COc1ccc(C)cc1NC(=O)Nc1cccc(-c2noc(C)n2)c1	-13.7%	.	?	.	-28.6%	?
CC(=O)Nc1nnc(-c2c(-c3ccccc3Cl)noc2C)o1	-2.0%	.	-12.4%	0.8%	-12.7%	15.4%
COC(=O)C=CC(=NNc1ccccc1)c1ccccc1	?	-0.2	?	-12.7%	-7.2%	-27.3%
N#Cc1ccc(N2CCCNCC2)nc1	-2.9%	15.3	9.4%	-1.2%	-3.1%	6.7%
N#Cc1ccc(NC(=O)c2nc(-c3ccccc3)n(-c3ccccc3)n2)cc1	-5.0%	-3.1	?	-3.8%	-3.6%	?
CCOc1ccc(CCNC(=O)CCSCc2cccc(Cl)c2)cc1OCC	-12.5%	.	20.6µM*	.	-26.2%	?

Source: PubChem BioAssay (National Center for Advancing Translational Sciences (NCATS))
